FMDV antiviral: antivirals against foot and mouth disease virus | Potency, µM (series often up to 57.9 µM), for inactives: at the top dose activity change, negative = inhibition, hits mostly inhibitors | FMDV antiviral cell-based qHTS | 1.2% of 410,000 active; calls by dose curve; tested in HEK293T cells; further: read-out not given here; potency means the concentration at half of the fitted maximal effect; nearly all actives have a fitted effect of over 45% in size
Lassa entry inh: blocks Lassa virus binding to or entry into cells. Lassa virus pseudotype entry inhibition, cell reporter. Potency, µM (highest dose often 37.9 µM), without a hit: at the top dose activity change, negative = inhibition, usual class: inhibitors. 1.2% of 300,000 active. AID 540256; calls by dose curve; tested in HEK293 cells; further: potency means the concentration at half of the fitted maximal effect; nearly all actives have a fitted effect of over 50% in size
HCMV inh: inhibitors of human cytomegalovirus. HFF cells, HCMV-luciferase reporter, 72 h; stronger effect = lower value. activity change, negative = inhibition, % at 57.5 µM. 4.5% of 410,000 active; in the data active means activity change below about -60%; inconclusive means no clear call, values can overlap the other calls; inactive means above about -39%
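After 16 h attachment at 37C, HFF cells received test compound and HCMV-luciferase (1 PFU/cell); reporter luminescence read 72 h later, data normalized against buffer-only and known inhibitor Salinomycin.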
FBPA Giardia inh: blocks Giardia fructose-bisphosphate aldolase activity. purified Giardia FBPA. Potency, µM (highest dose often 59.6 µM), without a hit: at the top dose activity, negative = inhibition, actives largely listed as inhibitors. 0.71% of 290,000 active. AID 2451; further: potency means the concentration at half of the fitted maximal effect; nearly all actives have a fitted effect of over 55% in size
Target sequence (A8B2U2 whole entry, looked up): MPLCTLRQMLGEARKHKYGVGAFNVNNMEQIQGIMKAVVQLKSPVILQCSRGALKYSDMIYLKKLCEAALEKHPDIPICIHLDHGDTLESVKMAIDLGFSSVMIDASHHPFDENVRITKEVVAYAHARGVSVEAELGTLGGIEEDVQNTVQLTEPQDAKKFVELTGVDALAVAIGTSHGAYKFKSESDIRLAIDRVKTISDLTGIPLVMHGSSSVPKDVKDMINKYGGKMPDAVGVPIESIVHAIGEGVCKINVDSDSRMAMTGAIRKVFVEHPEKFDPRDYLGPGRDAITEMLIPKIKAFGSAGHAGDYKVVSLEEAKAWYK
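Giardia FBPA (40 nM reagent) was preincubated 10 min at RT with compound (up to 57.5 uM final), then substrate plus GAPDH/TPI/NAD/arsenate coupling system with diaphorase/resazurin was added; resorufin fluorescence (525/598 nm) was read after 20 min.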
Marburg entry inh: Marburg virus entry inhibition | 1.8% of 300,000 active | Marburg virus pseudotyped entry inhibition, cell reporter | Potency, µM (titrated, usually from 37.8 µM), for inactives: at the top dose activity change, negative = inhibition, most hits filed as inhibitors; calls by dose curve; tested in HEK293 cells; further: potency means the concentration at half of the fitted maximal effect
HCV inhibitor: blocks hepatitis C virus. Huh7.5.1 HCVcc-Cre infection, luciferase reporter, 44 h. Potency, µM (highest dose often 41.8 µM), for inactives: at the highest dose activity change, negative = inhibition, actives largely listed as inhibitors. 3.4% of 340,000 active; further: potency means the concentration at half of the fitted maximal effect
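HCVcc-Cre virus at an moi near 0.5 was added right after compound to cells cultured 4 h from seeding (1,000 cells/well). Luciferase activity was determined 44 h later, 15 min after substrate addition at RT.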
An asterisk follows results filed as active; ? = inconclusive; / = not tested or not shown; [ ] = remark or other dose. Shown are actives, neighbours in structure and some others; about 8.3% of the full set was active somewhere. Unless noted, the call rests on the fitted dose curve; in most records, active means well fitted curve in the direction sought with a large enough effect; inconclusive means small, poorly fitted or top-dose-only effect, or another doubt; inactive means no such curve, though single readings can be large; an effect the other way counts as inactive or inconclusive. On the % scale 0 is the no-effect control and ±100 the full control effect.

SMILES	FMDV antiviral	Lassa entry inh	HCMV inh	FBPA Giardia inh	Marburg entry inh	HCV inhibitor
Cc1ccc(/C=C2/SC(=S)N(CCC(=O)N3CCN(C)CC3)C2=O)cc1	16%	3%	-74*	-2%	?	?
CCN(CC)C(=O)c1sc2c(c1C)c(=O)n(-c1ccccc1)c(=O)n2Cc1c(C)cc(C)cc1C	21%	20%[46.1 µM]	5	/	/	/
COc1ccc(CNc2nc3c(-c4ccc(C)cc4)nnn3c3ccccc23)cc1	20%	20%[46.1 µM]	82	/	?	/
O=C(c1cc(C2CC2)nn1-c1ccccc1)N1CCN(Cc2ccccc2F)CC1	-10%	-18%	-10	/	-5%	5%
CCc1ccccc1NC(=O)Cn1nnc(C(=O)NCc2ccco2)c1N	3%	?	31	/	?	/
O=C1c2ccccc2-c2onc3ccc(Oc4ccccc4)c1c23	?	10µM*	38	?	?	?
CN=c1scc(C)n1/N=C/c1ccc(O)cc1O	?	?	16	-3%	?	?
COc1cc(NC(=O)C2CCN(c3nc4ccccc4nc3C(F)(F)F)CC2)cc(OC)c1	0%	-23%[46.1 µM]	-12	/	/	/
COc1ccc(-c2cc(N3CCCC3)n3ncnc3n2)cc1	?	-11%	-98*	3%	-22%[46.1 µM]	13µM*
Cc1cccc(NC(=O)CN2C(=O)CCn3nc(-c4cccn4C)cc32)c1C	50%	-4%[46.1 µM]	13	/	/	/
Cc1ccc(OCC(=O)Nc2ccccc2N2CCCC2)c(C)c1	-4%	?	-63*	-1%	?	?
Cc1ccc2c(c1)c(=O)c(C(=O)c1ccncc1)cn2CC(=O)Nc1ccc(C(C)C)cc1	-22%	5%[46.1 µM]	3	/	/	/
CCC(C)SCC(=O)Nc1ccc(S(=O)(=O)N2CCOCC2)cc1OC (centres undefined)	2%	3%	-30	7%	4%[46.1 µM]	11µM*
O=C(Nc1ccc(CSc2ccccc2)cc1)c1ccco1	58%	/	-84*	/	/	-17%
Cc1nc(-c2ccc(C)c(S(=O)(=O)N3CCC(C(=O)Nc4ccc(Cl)cc4)CC3)c2)no1	-24%	?	-75*	/	/	/
CCOc1ccc(NC(=O)CC2C(=O)N(c3cccc(C)c3)C(=O)N2CCC2=CCCCC2)cc1 (centres undefined)	0%	?	1	/	?	/
CN(c1ccccc1)S(=O)(=O)c1ccc(C(=O)Nc2nnc(-c3ccco3)o2)cc1	-18%	-17%[46.1 µM]	-95*	?	?	?
Cc1ncsc1C(=O)N1CCCC(C(=O)c2ccc3ccccc3c2)C1 (centres undefined)	28µM*	-12%	-38	5%	?	-22%
COc1ccc(OC)c(C(=O)/C=C/c2cccnc2)c1	?	?	-100*	-24%	?	?
O=C(NCc1ccccc1)c1cnc2sc(N3CCCC3)nn2c1=O	-6%	-2%[46.1 µM]	-36	/	/	/
Cc1ccc2nc(N(Cc3cccnc3)C(=O)c3cccs3)sc2c1	15%	?	-28	/	/	/
COc1cc(CN2CCc3nc(N4CCN(c5ncccn5)CC4)ncc3C2)cc(OC)c1OC	28µM*	?	-63*	/	/	/
C=C(C)C(O)C(CC/C=C(\C)C(=O)OCC)OC (centres undefined)	/	/	/	-3%[12.9 µM]	/	/
N#CC1=C(SCC(=O)NC23CC4CC(CC(C4)C2)C3)NC(=O)C(C#N)C12CCCCC2 (centres undefined)	?	-27%	-66*	-17%	?	?
O=C(NCc1cccnc1)c1nn(-c2ccc(F)cc2)nc1CO	-3%	22%[46.1 µM]	21	/	-14%[46.1 µM]	/
SMILES	FMDV antiviral	Lassa entry inh	HCMV inh	FBPA Giardia inh	Marburg entry inh	HCV inhibitor
CCOc1ccc2nc(NC(=O)CN3CCC(n4nnc5cc(F)ccc54)CC3)sc2c1	?	?	-68*	-4%	?	?
COc1ccc(S(=O)(=O)N2CCCCCC2)cc1C(=O)N(C)Cc1ccc(C(C)(C)C)cc1	?	?	-15	/	?	14µM*
CC(C)CO/N=C1/C[C@@H](O)[C@@H](O)[C@@H]2[C@@H]3C(=O)N(Cc4ccc5c(c4)OCO5)C(=O)[C@H]3CC[C@H]12	/	/	/	1%[12.9 µM]	-30%[14.2 µM]	/
Cn1nnnc1SCC(=O)Nc1cccc([N+](=O)[O-])c1	-2%	12%	-68*	1%	8%[46.1 µM]	-4%
CN(Cc1cccc(C(F)(F)F)c1)C(=O)C1CCC(=O)N(CC2CCCCC2)C1 (centres undefined)	-22%	/	-20	2%	/	-10%
O=C(NCCC1=CCCCC1)c1ccc(F)c(S(=O)(=O)N2CCOCC2)c1	-6%	0%	0	7%	-8%	-18%
N#Cc1c(NC(=O)CSc2nnc(-c3ccncc3)n2CC2CCCO2)sc2c1CCCC2 (centres undefined)	-22%	-14%	-80*	-4%	-9%	9%
COc1ccc(NC(=O)CSc2nc3ccccc3nc2Cc2ccc(C)cc2)cc1Cl	0%	13%[46.1 µM]	1	/	/	/
Cc1ccccc1N(C(=O)c1snc(C(N)=O)c1N)C(C)C(=O)NC1CCCCC1 (centres undefined)	-2%	?	-20	-8%	?	?
Cc1nc(N2CCOCC2)c2nc(-c3ccccc3)n(CCCN3CCOCC3)c2n1	/	/	/	3%	/	/
CCOC1(OCC)C(c2ccc(Cl)cc2)C(C#N)(C#N)C1(OCC)OCC (centres undefined)	?	21µM*	?	-19%	?	-25%
CCOC(=O)c1ccc2[nH]c(C)c(C)c2c1	15%	2%	1	/	27%	-7%
Cc1ccc(NC(=O)c2cc(C(C)(C)C)nn2Cc2ccccc2)cc1	-17%	2.8µM*	?	-4%	?	?
COc1ccccc1CN(Cc1cc2cc(C)ccc2[nH]c1=O)Cc1nnnn1CC1CCCO1 (centres undefined)	/	-23%	-10	-19%	?	-1%
Cc1cccc(NC(=O)c2ccc([N+](=O)[O-])o2)n1	-24%	-16%	?	-13%	?	?
CN1C(=O)C(Cl)(Cl)C(=O)c2ccccc21	28µM*	-22%	/	5µM*	?	1%
Cc1cccc(-c2n[nH]c(=S)n2/N=C/c2ccco2)c1	20%	/	-22	-9%	/	13%
COc1cc(NC(=O)c2ccco2)c(C(=O)O)cc1OC	-11%	-5%	-1	-1%	0%	4%
C[C@H](NC(=O)[C@@H](N)Cc1ccc(O)cc1)C(=O)N[C@@H](Cc1ccccc1)C(=O)N[C@@H](Cc1ccccc1)C(N)=O	7%[6.7 µM]	/	/	/	/	/
